Source: PubChem BioAssay AID781 (Emory University Molecular Libraries Screening Center, 2007)
In all, about 220,000 compounds went through this assay and about 1,600 (0.73%) were called active. Shown is part of a subset that was picked to be rich in actives. A number with no mark means an inactive call.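 How the source made its calls: active means inhibition above about 70% (limit read from the data); inactive means the rest.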

Each molecule was assayed against 14-3-3 protein zeta/delta (Bos taurus) (UniProt P63103) (assay: disruptors of 14-3-3 zeta phospho-Bad complex – biochemical, TR-FRET, bovine 14-3-3 zeta, primary screen (AID 781;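 further: 0% = full 14-3-3 plus peptide FRET controls and 100% = background without 14-3-3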)). Conditions: TR-FRET 14-3-3zeta/Dy647-pBad peptide displacement, 1 h; at 21.7 µM; hits give high values.
Chain of 14-3-3 protein zeta/delta (Bos taurus) (P63103 whole entry, looked up): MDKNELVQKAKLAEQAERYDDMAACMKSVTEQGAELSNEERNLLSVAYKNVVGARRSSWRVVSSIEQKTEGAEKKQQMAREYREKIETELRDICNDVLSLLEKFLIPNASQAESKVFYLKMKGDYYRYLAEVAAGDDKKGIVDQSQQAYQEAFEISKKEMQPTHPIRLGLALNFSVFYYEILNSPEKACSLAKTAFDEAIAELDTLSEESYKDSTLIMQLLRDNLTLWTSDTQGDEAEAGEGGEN

Row | Compound | inhibition
1 | CCCCn1c(=S)[nH]c2ccccc2c1=O | 10.7%
2 | Nc1ccc2nc3c(=O)[nH]c(=S)[nH]c3nc2c1 | 83.5% (active)
3 | COc1ccc(C(c2nnnn2Cc2cccs2)N2CCN(c3ccccc3)CC2)cc1OC (stereo not given) | -7.19%
4 | COc1ccc(-n2nc(C(=O)Nc3cc(OC)c(OC)c(OC)c3)c3ccccc3c2=O)c(OC)c1 | 2.29%
5 | COc1ccccc1N1CCN(Cc2ccc(OC)c3ccccc23)CC1 | 37.2%
6 | CC1CCC2(CC1)NC(=O)N(Cc1nnc(-c3cccs3)o1)C2=O (stereo not given) | 21.6%
7 | CN(c1ccccc1)S(=O)(=O)c1cc(C(=O)Nc2nc3ccccc3[nH]2)ccc1Cl | 1.7%
8 | O=C(CN1CCN(C2CCCCC2)CC1)Nc1ccccc1N1CCCCC1 | 72.6% (active)
9 | S=C(Nc1ccc2c(c1)OCO2)N1CCCC1 | -2.2%
10 | Cc1ccc(S(=O)(=O)N(C)C)cc1NC(=O)c1n[nH]c(=O)c2ccccc12 | 1.22%
11 | CCOc1ccc(C(=O)N(Cc2ccc(N(C)C)cc2)C2CCS(=O)(=O)C2)cc1 (stereo not given) | -6.02%
12 | Cc1ccccc1NC(=O)CNc1ccccc1N1CCCCC1 | -11.4%
13 | COCCCNCC(=O)Nc1sc(C)c(C)c1C(=O)OC | 78.7% (active)
14 | O=C(Nc1ccc(Cl)cn1)c1ccc2c(c1)OCCO2 | 7.42%
15 | O=C(COC(=O)Cn1cnc2ccccc2c1=O)NCC12CC3CC(CC(C3)C1)C2 | 1.53%
16 | COc1ccc(CCn2nnnc2C(c2ccccc2)N2CCN(C)CC2)cc1OC (stereo not given) | 82.9% (active)
17 | CCOC(=O)c1cc2c(=O)n3ccccc3nc2n(CC(C)C)c1=NC(=O)c1c(-c2c(F)cccc2Cl)noc1C | -8.06%
18 | COc1ccc(C(=O)N(Cc2ccc(N(C)C)cc2)C2CCS(=O)(=O)C2)cc1 (stereo not given) | -0.9%
19 | COCc1c(N)c(C)nc(Cl)c1C#N | -17%
20 | Cc1ccc(Nc2ccc(C(N)=O)cc2[N+](=O)[O-])cc1 | 0.31%
21 | CCOC(=O)N1CCN(CC(=O)n2c(C)c(C)c3ccccc32)CC1 | 71.6% (active)
22 | O=C(NCc1cccnc1)c1cnc2ccccc2n1 | 13.6%
23 | Brc1ccc2c(c1)[C@H]1OCC[C@H]1[C@@H](c1cccs1)N2 | 4.8%
24 | CC(=O)Nc1ccc(OCC(=O)NCc2ccc(C)cc2)cc1 | -8.65%
25 | CCOC(=O)c1c(NC(=O)c2cccs2)sc(C)c1C | 10.5%

Row | Compound | inhibition
26 | N#Cc1ccc(C(=O)Nc2nc(-c3cccs3)c(C(=O)C(F)(F)F)s2)cc1 | 3.51%
27 | Brc1cccc(-c2nnc3n2CCC3)c1 | -2.99%
28 | Cc1ccc2nc3n(c(=O)c2c1)CCC3 | -3.59%
29 | COCc1cc(C)nc2sc3c(=O)n(-c4cccc5ccccc45)nnc3c12 | 5.95%
30 | Cc1cccc(N2CCN(C(=O)/C=C/c3ccco3)CC2)c1C | -4.76%
31 | Cc1ccc(OCC(=O)Nc2ccc(S(=O)(=O)Nc3ccccn3)cc2)cc1 | -3.5%
32 | CCCCCC(=O)Nc1ccc(C(=O)N/N=C/c2ccc([N+](=O)[O-])cc2)cc1 | -13.5%
33 | CCc1cc2c(NC3CCCC3)ncnc2s1 | 12.9%
34 | CCCCOc1ccc(N(CC(=O)NC(C)C)C(=O)CCC(=O)Nc2ccccn2)cc1 | -8.63%
35 | C[C@@H]1C[C@@H]2O[C@H]2/C=C\C=C\C(=O)Cc2c(Cl)c(O)cc(O)c2C(=O)O1 | -2.99%
36 | Fc1ccccc1COc1ccccc1CNCc1ccncc1 | 75.9% (active)
37 | Cc1ccnc(NS(=O)(=O)c2ccc(NC(=O)c3ccc(S(=O)(=O)N(C)C)cc3)cc2)n1 | -9.02%
38 | CC(=O)NNC1=Nc2ccccc2N(C)C(C)C1 (stereo not given) | -5.76%
39 | N#Cc1ccc(C(c2nnnn2CCc2ccccc2)N2CCCCCC2)cc1 (stereo not given) | 4.83%
40 | COC(=O)c1c(NC(=O)c2c(Cl)cnn2C)sc(C)c1C | -11.9%
41 | O=C(NC(=S)N1CCN(Cc2ccccc2)CC1)c1ccccc1 | -19.4%
42 | COc1cc(OC)c(/C=N/NC(=O)c2ccc([N+](=O)[O-])cc2)cc1Br | 5.09%
43 | O=C(N/N=C/c1ccc(OCc2ccccc2)cc1)c1ccc(O)cc1 | -9.63%
44 | Cc1ccc(OCC(=O)Nc2ccc(-c3nc4ncccc4o3)cc2)cc1 | 78.8% (active)
45 | Cc1ccsc1/C=N/NC(=O)Cc1cc(=O)[nH][nH]1 | -22.4%
46 | COc1ccc(N2CCN(Cc3ccc(Br)s3)CC2)cc1 | 79.9% (active)
47 | Cc1nc(SCC(=O)Nc2cc(C)on2)c2c(C)c(C)sc2n1 | 85.3% (active)
48 | OC(c1ccccc1)C(CN1CCOCC1)c1ccccc1 (stereo not given) | 6.57%
49 | COc1ccc(OC(C)C(=O)NCCc2nc3ccccc3[nH]2)cc1 (stereo not given) | 4.28%
50 | CCN(CC)CC(=O)Nc1sc2c(c1C(=O)c1ccccc1C)CCC2 | -10.9%

Row | Compound | inhibition
51 | CNC(=O)NC(=O)CSc1nnc(-c2ccc(F)cc2)n1CC1CCCO1 (stereo not given) | -19.5%
52 | CN1CCN(Cc2c(O)ccc3c2oc(=O)c2ccccc23)CC1 | 0.82%
53 | NC(=O)c1c(NC(=O)CSc2nnc(-c3ccco3)n2N)sc2c1CCCC2 | -2.7%
54 | CCCCN(C)C(=O)c1ccc2c(c1)N(CC)C(=O)c1ccccc1S2(=O)=O | 75.6% (active)
55 | Cc1ccc(C(=O)OC(C)CN2CCOCC2)cc1 (stereo not given) | -4.58%
56 | COc1ccc(N2CCN(C(=O)c3ccc4c(Cl)c5c(nc4c3)CCCC5)CC2)cc1 | -10.1%
57 | CN(C)CCCNC(=S)NCc1ccc(Cl)cc1 | -10.2%
58 | CC1CCC2(CC1)NC(=O)N(CC(=O)c1cccn1C)C2=O (stereo not given) | 73.9% (active)
59 | Nc1nc(SCC(=O)N2CCN(S(=O)(=O)c3ccc(Cl)cc3)CC2)n[nH]1 | -16.8%
60 | O=C(Nc1ccc(Cl)cn1)c1cnn2cccnc12 | 81.6% (active)
61 | CCOC(=O)C1CCCCN1Cc1ccc(OC)c(OC)c1OC (stereo not given) | 79.9% (active)
62 | Cc1ccc(C(=O)/C=C/Nc2ccc(S(=O)(=O)Nc3onc(C)c3C)cc2)cc1 | -24.4%
63 | CCOC(=O)CN(C(=O)COc1nc(C)cc(C)c1C#N)c1ccc(Cl)cc1 | -3.15%
64 | Oc1ccccc1N1CCN(c2ncnc3sc(-c4ccccc4)cc23)CC1 | -3.44%
65 | CCc1ccccc1NC(=O)CN(C)C(=O)COc1ccc(C)nc1[N+](=O)[O-] | -17.4%
66 | O=C(N/N=C/c1ccco1)c1csc2c1CCCC2 | -2.18%
67 | Nc1nnc(SCCN2C(=O)c3ccccc3S2(=O)=O)s1 | 5.12%
68 | COc1ccc(CC(=O)NCC(=O)N/N=C/c2cc(Br)ccc2OC)cc1 | -0.33%
69 | Cc1nc2nc(SCC(=O)c3ccccc3)[nH]c2cc1Br | -3%
70 | CN1c2ccccc2-c2nc3ccccc3n2C1c1ccco1 (stereo not given) | -9.91%
71 | CC(C)c1cc(C(=O)O)n[nH]1 | 65.1%
72 | Cc1ccc(C(C)NC(=O)Cn2nc(C)c([N+](=O)[O-])c2C)cc1 (stereo not given) | 5.36%
73 | O=C1CCCC(O)=C1N=Nc1ccc2ncsc2c1 | 3.62%
74 | c1ccc(COc2ccccc2CNCc2cccnc2)cc1 | 77.2% (active)
75 | Cc1ccc2nc(SCc3cn4c(C)cc(C)nc4n3)[nH]c2c1 | -0.6%

Row | Compound | inhibition
76 | O=C(NCc1cccs1)c1cc(-c2ccccn2)nc2ccc(Br)cc12 | 90.8% (active)
77 | Cc1nc2ccccc2nc1N/N=C/c1ccc(O)cc1O | -9.43%
78 | C/C(N)=C(/C#N)C(=O)COC(=O)c1cc(-c2ccccc2)nc2ccc(Br)cc12 | -9.11%
79 | CN(C)CCN=c1cc(-c2ccccc2)oc2ccc(Cl)cc12 | -12%
80 | COc1cc(NC(=S)NCCSc2ccc(C)cc2)cc(OC)c1 | -12.2%
81 | COc1cc(/C=N\NC(=O)c2nonc2N)c(OC)cc1Br | 71.1% [fluorescence artefact?] (active)
82 | COc1cc(OC)c(OC)cc1/C=N/Nc1ncnc2c1[nH]c1ccc(C)cc12 | 94.3% (active)
83 | CCOC(=O)N1CCN(C(=O)Cn2cnc3ccccc3c2=O)CC1 | -7.01%
84 | COc1cccc(CN(C)CC(=O)Nc2sc3c(c2C#N)CCC3)c1 | -5.48%
85 | COc1ccc(-c2csc(Cc3nc(O)cs3)n2)cc1 | -15.6%
86 | O=C(Nc1cccnc1)c1cc2cc(Br)ccc2oc1=O | 82.5% (active)
87 | COc1cc(C(=O)N(Cc2ccc(N(C)C)cc2)C2CCS(=O)(=O)C2)cc(OC)c1OC (stereo not given) | 94.9% (active)
88 | O=c1[nH]c(=S)[nH]c2[nH]c(=S)[nH]c12 | 73.3% (active)
89 | CCN(c1ccccc1)S(=O)(=O)c1ccc(NC(=O)C(C)(C)C)cc1 | 4.53%
90 | Cc1cc(NC(=O)OC(C)C)ccc1-c1ccc(NC(=O)OC(C)C)cc1C | 12%
91 | CCN(c1ccccc1)S(=O)(=O)c1ccc(N)cc1 | 71.9% (active)
92 | O=C(N/N=C/c1ccccn1)c1cccnc1 | -10.3%
93 | CCOc1ccc(N=C2SC(C(=O)O)CC(=O)N2C)cc1 (stereo not given) | 13.2%
94 | C=CCn1c(N)c(S(=O)(=O)c2cccs2)c2nc3ccccc3nc21 | -4.17%
95 | COc1ccccc1NC(=O)CSc1nc2sc(C)c(C)c2c(=O)n1Cc1ccco1 | -6.57%
96 | S=c1[nH]nc(-c2ccccc2)n1/N=C/c1c[nH]c2ccccc12 | -8.9%
97 | COc1cc(NC(=O)c2cncc(-c3ccc(C#N)cc3)c2)cc(C(=O)Nc2cccc(C(F)(F)F)c2)c1 | 23%
98 | CCOCN(C(=O)Cn1c(C(C)O)nc2ccccc21)c1c(C)cccc1CC (stereo not given) | -12.3%
99 | Cc1nn(C)cc1N1C(=O)c2cccc3c(N)ccc(c23)C1=O | -2.5%
100 | CCOC(=O)N1CCN(CC(=O)c2c(C)[nH]c3ccccc23)CC1 | -1.72%
